# Measured values as given in PubChem BioAssay AID602141 (Sanford-Burnham Center for Chemical Genomics, 2011).
# The campaign covered roughly 360,000 compounds. About 1,300 (0.36%) were called active.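 How the source made its calls: active means corrected activity change at or below -50% at 5 µM; inactive means the rest.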 The sample as a whole holds a higher share of actives than the screen did.
# Test: cytotoxicity in KKLEB CF airway cells, primary screen, cytotoxicity control for CF NF-kB inhibitor project, cell-based, uHTS, fluorescence assay plates (AID 602141)
# Conditions: KKLEB CF airway cells viability, ATPlite luminescence, overnight, at 5 µM, stronger effect = lower value
row,SMILES,activity change (cytotoxicity)
1,CC1=C(C(=O)Nc2ccccc2)S(=O)(=O)CCO1,-6% (inactive)
2,CCC(C)n1c(O)c(/C=N/Nc2nc3c(c(=O)n(C)c(=O)n3C)n2C)c(=O)[nH]c1=S (stereo not given),-14.1% (inactive)
3,c1ccc(C2NCc3ccccc3-n3cccc32)cc1 (stereo not given),-7.9% (inactive)
4,C[C@]12CC[C@H](O)C[C@H]1CC[C@@H]1C2CC[C@]2(C)[C@@H](C3=CC(=O)OC3)[C@@H](O)C[C@]12O (stereo not given in full),-53.3% [cells stimulated with P. aeruginosa culture filtrate] (active)
5,CC1=C(C(=O)Nc2ccccc2)SCCO1,-58.9% (active)
6,Cc1ccc(CN2CCCC(C(=O)c3ccc4c(c3)OCO4)C2)cc1C (stereo not given),-12.8% (inactive)
7,C[C@@]1([C@@H](NP(=O)(c2ccccc2)c2ccccc2)c2ccccc2)C[C@H]1CCO,15% (inactive)
8,COC(=O)C1=C(c2ccc(Cl)c(C(F)(F)F)c2)C[C@@H]2CC[C@H]1N2C(=O)NC(C)C,-0.4% [cells stimulated with P. aeruginosa culture filtrate] (inactive)
9,CCc1nc2ccccc2c(=O)n1-c1cccc(OC)c1,-1.5% (inactive)
10,CC(=O)OC1C2(CC3N4C(=O)C5(CO)SSC4(CC31O)C(=O)N5C)OC(C)C(C)(C)C2=O (stereo not given),-95% [cells stimulated with P. aeruginosa culture filtrate] (active)
11,c1cncc(CNCCc2c[nH]c3ccccc23)c1,7.7% (inactive)
12,O=c1[nH]c(CN2CC=C(c3ccccc3)CC2)nc2scc(-c3cccs3)c12,0.9% (inactive)
13,O=c1[nH]c2ccccc2n1C1CCN(C(c2ccccc2)c2nnnn2Cc2ccccc2)CC1 (stereo not given),-106% [cells stimulated with P. aeruginosa culture filtrate] (active)
14,CC(Cc1ccccc1)NCCC(c1ccccc1)c1ccccc1 (stereo not given),-16.7% (inactive)
15,CSCCC(c1nnnn1C(C)(C)C)N1CCC(n2c(=O)[nH]c3ccccc32)CC1 (stereo not given),-1.4% [cells stimulated with P. aeruginosa culture filtrate] (inactive)
16,CCCCCCCCCCCCn1ccc(=N)cc1,-61.1% (active)
17,O=C(CSC1c2ccccc2-c2ccccc21)N/N=C/c1ccccc1,11.7% (inactive)
18,COc1ccc(NC(=O)c2cn(CCC#N)nc2-c2ccc([N+](=O)[O-])cc2)cc1,-13.1% (inactive)
19,COCCNC(=O)CN1C2CCC1CC(O)(c1cccnc1)C2 (stereo not given),1.5% (inactive)
20,CCc1cccc2c(C#N)cn(CC(=O)N3CCOCC3)c12,3.2% (inactive)
21,CC1([N+](=O)[O-])COP(=O)(Nc2ccc(F)cc2)OC1 (stereo not given),8.2% [cells stimulated with P. aeruginosa culture filtrate] (inactive)
22,Cc1c(Oc2cc(NN3CCCCC3)c([N+](=O)[O-])cc2[N+](=O)[O-])cccc1[N+](=O)[O-],-5.7% (inactive)
23,Cc1ccc2c(c1)C1CN(C)CCC1N2C(=O)Cn1nnc(-c2ccccc2F)n1 (stereo not given),2% (inactive)
24,Cc1nn(Cc2ccccc2Cl)c(Cl)c1C(=O)OC(C(=O)NC(N)=O)C(C)C (stereo not given),-1.6% (inactive)
25,O=c1[nH]c2ccccc2n1C1CCN(C(c2ccnc3ccccc23)c2nnnn2Cc2ccccc2)CC1 (stereo not given),-13.5% [cells stimulated with P. aeruginosa culture filtrate] (inactive)
26,COC1C(O)C(C)OC(OC2CCC3(C=O)C(CCC4C3CCC3(C)C(C5=CC(=O)OC5)CCC43O)C2)C1O (stereo not given),-58.4% [cells stimulated with P. aeruginosa culture filtrate] (active)
27,CCOc1cccc(=NC2CCCCC2)c2c(C)[nH]c(C)c12,4.1% (inactive)
28,CC12CCC(O)CC1CCC1C2CCC2(C)C(C(=O)CC(O)C(F)(F)F)CCC12 (stereo not given),3.6% [cells stimulated with P. aeruginosa culture filtrate] (inactive)
29,Cc1ccc(C(C)C)c(OCC(=O)N2CCN(CC(=O)N3CCOCC3)CC2)c1,-1.3% [cells stimulated with P. aeruginosa culture filtrate] (inactive)
30,CC(=O)NCC1=C(c2ccc3ccccc3c2)C[C@@H]2CC[C@H]1N2Cc1ccco1,-7.6% (inactive)
